LMNA splice mod = qHTS Assay for Modulators of Lamin A Splicing; AID 1487, 2009; 0.01% of 200,000 active; Potency, µM (top dose mostly 46.1 µM), for inactives: at the top dose ratio change, negative = inhibition, most hits filed as inhibitors; HeLa LMNA splicing GFP/RFP minigene ratio, 48 h; active = well fitted inhibition curve with a large enough effect in the signal ratio, with a control signal flat, not every such curve was filed as active; inconclusive = small, poorly fitted or top-dose-only effect, or effect the other way, or a change in a side signal; the % refers to the signal ratio; note: % is set by controls: 0 for no effect and ±100 for the full control effect
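Read-out is the ratio of GFP to DsRed2 object intensity, acquired by 488 nm laser-scanning cytometry on HeLa lamin A-EGFP minigene reporter cells. Compound incubation 48 hrs at 37 °C in Opti-MEM with 2% FBS; DMSO 0.5% final.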
HTT ATP protect = qHTS Multiplex Assay to Identify Dual Action Probes in a Cell Model of Huntington: Cytoprotection (ATP) | PC12 HTT-Q103 induced, cytoprotection, ATP luminescence, 40 h | Potency, µM (series often up to 56.4 µM), inactives show cytoprotection (ATP increase), hits mostly activators | 0.14% of 230,000 active | AID 1471, 2008; note: % of control where 0% means no effect; nearly all actives have a fitted effect of over 45% in size
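PC12 cells stably carrying ecdysone-inducible Htt exon 1 (Q103)–GFP were induced with 100 nM tebufenozide (final) alongside library compounds in a dose series. Cytoprotection was scored as retained ATP by ATPlite luminescence.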
HPGD inh = qHTS Assay for Inhibitors of HPGD (15-Hydroxyprostaglandin Dehydrogenase) | 15-hydroxyprostaglandin dehydrogenase [NAD(+)] (Homo sapiens), P15428 | purified HPGD, NADH fluorescence kinetic, PGE2 substrate | Potency, µM, for inactives: top-dose activity change, negative = inhibition, hits mostly inhibitors | 4.3% of 150,000 active; active = well fitted inhibition curve with a large enough effect, not every such curve was filed as active; inconclusive = small, poorly fitted or top-dose-only effect, or another doubt; inactive = no such curve, though single readings can be large or run the other way; note: % is set by controls: 0 for no effect and ±100 for the full control effect
Target sequence (P15428 whole entry, looked up): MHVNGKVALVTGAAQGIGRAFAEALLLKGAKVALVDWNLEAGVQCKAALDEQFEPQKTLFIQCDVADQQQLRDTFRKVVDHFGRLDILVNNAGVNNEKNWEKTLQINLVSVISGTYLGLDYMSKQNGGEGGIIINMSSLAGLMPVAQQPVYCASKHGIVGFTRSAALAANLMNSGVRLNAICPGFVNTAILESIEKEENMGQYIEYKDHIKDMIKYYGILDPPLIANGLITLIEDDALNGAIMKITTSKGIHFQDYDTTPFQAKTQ
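20 nM HPGD preincubated 15 min at room temperature with compound in 50 mM Tris-HCl pH 8, 0.01% Tween 20. Started with 1 mM NAD+ and 30 uM prostaglandin E2; NADH fluorescence (360/450 nm) read 5 times over 30-s intervals, last minus first.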
ALDH1A1 inh = qHTS Assay for Inhibitors of Aldehyde Dehydrogenase 1 (ALDH1A1); Aldehyde dehydrogenase 1A1 (Homo sapiens), P00352; Purified ALDH1A1, NADH fluorescence, propionaldehyde substrate; Potency, µM (series often up to 75.3 µM), for inactives: at the highest dose activity, negative = inhibition, actives largely listed as inhibitors; 7.3% of 220,000 active; active = well fitted inhibition curve with a large enough effect, not every such curve was filed as active; inconclusive = small, poorly fitted or top-dose-only effect, or another doubt; inactive = no such curve, though single readings can be large or run the other way;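 note: plate controls were no enzyme wells and a reference inhibitor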
Target sequence (P00352 whole entry, looked up): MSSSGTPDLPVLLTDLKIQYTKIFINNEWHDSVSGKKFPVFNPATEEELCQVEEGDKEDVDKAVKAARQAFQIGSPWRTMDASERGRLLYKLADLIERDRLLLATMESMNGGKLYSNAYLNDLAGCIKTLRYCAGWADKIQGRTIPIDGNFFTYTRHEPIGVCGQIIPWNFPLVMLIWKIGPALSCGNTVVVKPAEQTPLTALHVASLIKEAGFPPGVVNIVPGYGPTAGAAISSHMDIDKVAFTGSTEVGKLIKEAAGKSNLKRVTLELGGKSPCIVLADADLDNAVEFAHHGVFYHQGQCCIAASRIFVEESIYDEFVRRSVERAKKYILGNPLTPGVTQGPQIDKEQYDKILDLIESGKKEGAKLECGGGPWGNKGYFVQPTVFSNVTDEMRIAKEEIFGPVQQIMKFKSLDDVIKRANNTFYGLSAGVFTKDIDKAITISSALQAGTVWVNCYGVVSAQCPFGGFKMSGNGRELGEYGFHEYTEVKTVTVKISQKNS
HTT aggregate = qHTS Multiplex Assay to Identify Dual Action Probes in a Cell Model of Huntington: Aggregate Formation (GFP) | Potency, µM (doses to about 46.1 µM), inactives show at the highest dose activity change, negative = inhibition, usual class: inhibitors | 1.1% of 220,000 active | PC12 HttQ103-GFP aggregates, Acumen cytometry, 40 h; note: % is set by controls: 0 for no effect and ±100 for the full control effect; nearly all actives have a fitted effect of over 60% in size
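Compounds (qHTS titration) were added to PC12 cells expressing an ecdysone-driven HTT exon 1 Q103–GFP fusion after induction with 100 nM tebufenozide. Aggregate formation was measured as GFP objects in cell lysates.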
* marks the source's active call; other numbers are inactive results; ? = inconclusive; / = no result shown; [ ] = remark or other dose. Hits are enriched below; roughly 8.8% of the tested compounds scored in any of these assays. Unless noted, calls come from the whole dose curve; as a rule, active = well fitted curve in the direction sought with a large enough effect; inconclusive = small, poorly fitted or top-dose-only effect, or another doubt; inactive = no such curve, though single readings can be large; an effect the other way counts as inactive or inconclusive. Potency is the fitted concentration of half-maximal effect.

SMILES	LMNA splice mod	HTT ATP protect	HPGD inh	ALDH1A1 inh	HTT aggregate
O=C1c2ccccc2-c2n[nH]c(=O)c3ccc(N4CCCCC4)c1c23	-30%[46 µM]	-133%	/	-15%	20µM*
O=C(O)CO.[NH2-].[NH2-].[Pt+2]	/	-2%	/	/	-3%
c1ccc2c(c1)ncn2CCCCOc1ccc2c(c1)CCC2	?	-64%	?	14µM*	-27%[9.22 µM]
COc1cccc(NCc2cc3c(C(C)(C)C)nn(-c4ccccc4)c3[nH]c2=O)c1	-1%	-8%	?	13µM*	15%
O=C(NC(Cc1ccccc1)c1nc2ccccc2[nH]1)C1CC(=O)N(c2ccc3c(c2)OCCO3)C1 (stereo unspecified)	0%	0%	-13%	10µM*	-20%
CCC(C)NC(=O)Cn1c(-c2ccccc2)cc(C(C)=O)c1C (stereo unspecified)	/	-21%	/	3%	-13%
Cc1ccc(OCc2nnc(SCC(=O)c3ccccc3)n2Cc2ccco2)cc1	?	-28%[0.074 µM]	-23%	?	-15%
O=c1c(Cc2c(F)cccc2Cl)c(O)ccn1CCCN1CCOCC1	/	/	/	1%	9%
CCN(CC)c1cc2c(cc1F)c(=O)c(S(=O)(=O)c1ccc(OC)cc1)cn2CC	-2%[46 µM]	/	/	/	/
O=C(NC(=S)NNS(=O)(=O)c1ccc(Cl)cc1)c1cccnc1	/	/	/	7.9µM*	/
Cn1c(=O)[nH]c(=O)c2c1nc([N+](=O)[O-])n2Cc1ccccc1	/	-97%[10 µM]	/	/	?
CS(=O)(=O)N1CCN(c2ccccc2NC(=O)CSc2nnc(-c3ccco3)o2)CC1	-10%	/	-10%	13µM*	2%
CC(c1ccon1)N(C)Cc1cn(C)nc1-c1cccc(Cl)c1 (stereo unspecified)	/	-15%[10 µM]	/	?	-3%[9.22 µM]
COc1ccc(Cn2nnnc2C(c2ccc(N(C)C)cc2)N2CCC(C)CC2)cc1 (stereo unspecified)	6%	-11%[10 µM]	-15%	25µM*	5%
Cc1nnc2n(Cc3ccccc3)c(=O)c3c4c(sc3n12)COC(C)(C)C4	29%	-12%	16µM*	13µM*	3%[9.22 µM]
CCSc1oc(-c2ccco2)nc1S(=O)(=O)c1ccc(F)cc1	12%	0%[1.9 µM]	?	25µM*	2%
CNc1ccccc1	/	1%	-10%	-20%	/
Cc1ccc([N+](=O)[O-])c(OCCN2CCCCCC2)c1	?	31%[10 µM]	-12%	15µM*	19%
Cc1ccc(NC(=O)Cn2c(=O)cnc3ccccc32)cc1S(=O)(=O)N(C)C	?	-1%[1.9 µM]	-13%	14µM*	4%
Cc1cc(C)c2[nH]c(=O)c(CN(Cc3nnnn3C3CCCC3)C3CCCCC3)cc2c1	10%	5%[10 µM]	-8%	18µM*	-3%
CCOP(=O)(OCC)C(NC(=O)/C=C/c1ccc(OC)cc1)c1ccccc1 (stereo unspecified)	/	-19%	/	2%	6%
O=C(CSc1nc2c([nH]c3ccccc32)c(=O)n1-c1ccccc1)Nc1ccc2c(c1)OCO2	5%[46 µM]	/	/	/	/
Cc1ccc(-n2c(=O)c3c(C)c(C(=O)N(C)C)sc3n(CC(=O)C(C)(C)C)c2=O)cc1C	-12%[46 µM]	/	/	/	/
C#C[C@H](N)CCC(=O)O	/	-4%[1.9 µM]	/	/	/
CC(=O)c1cc(C#N)c(SCc2ccc([N+](=O)[O-])cc2)nc1C	/	-9%[10 µM]	/	6%	2%[9.22 µM]
SMILES	LMNA splice mod	HTT ATP protect	HPGD inh	ALDH1A1 inh	HTT aggregate
CCOC(=O)CC1ON(C)C(=O)N1c1ccc(Cl)cc1Cl (stereo unspecified)	6%	-6%	-14%	?	20%
CCCCC(=O)NC(=S)NNC(=O)c1ccc(OC)cc1	?	11%[10 µM]	/	-12%	10µM*
Cc1ccc(Cc2nc3ccccc3nc2SCC(=O)NCc2ccccc2Cl)cc1	-10%[46 µM]	/	/	/	/
CN1CCN(c2nc3c(c(=O)[nH]c(=O)n3C)n2CCCSc2ncccn2)CC1	0%	-3%[0.074 µM]	-7%	?	19%
O=C(NC1CC2CCCC(C1)N2C(=S)NCCc1ccccc1)C1CC1 (stereo unspecified)	/	5%[10 µM]	/	2%	18%[9.22 µM]
COC(=O)C1=C(C)NC(=O)/C1=C\c1cc(C)n(-c2cc(C)cc(C)c2)c1C	-1%	-20%	-6%	-13%	-3%
Cc1cc(C)n(C2CC(=O)N(c3ccc(Cl)c(Cl)c3)C2=O)n1 (stereo unspecified)	/	4%[10 µM]	/	?	-6%[9.22 µM]
COc1ccc(-n2c(=O)/c(=C\c3cccs3)s/c2=C(/C#N)C(=O)N2CCN(C)CC2)cc1	/	-13%	/	7.1µM*	-5%
O=C(/C=C/c1ccc(Cl)cc1)N(Cc1ccccc1)C1CCS(=O)(=O)C1 (stereo unspecified)	-11%	3%[10 µM]	-18%	13µM*	8%
CCCN1CCc2c(sc(NC(=S)NC(=O)c3ccccc3)c2C#N)C1	?	-87%	/	7.9µM*	-10%
Cc1c2c(nc3ccccc13)CC(C)(C)CC2=O	-10%[46 µM]	-41%	/	14µM*	-14%
COc1ccc(-c2nc(N)n(C(=O)Cc3ccccc3)n2)cc1	8%	-5%	-11%	-5%	-4%
N[C@H](Cn1ccc(=O)c(O)c1)C(=O)O	-12%	-8%[1.9 µM]	-12%	-3%	/
COC(=O)C(Cc1ccccc1)N1CCS(=O)(=O)CC1 (stereo unspecified)	?	-22%	/	1%	8%[9.22 µM]
CCN1CCN(c2ncnc3c2oc2nc(C(C)C)c4c(c23)CCC4)CC1	8%	-7%	0%	-2%	1%
Cn1nnnc1SCC(=O)c1ccco1	4%	8%	-9%	40µM*	14%
CCCOc1ccc(N2C(=O)CC(N3CCN(CCN=CC4=C(O)CC(C)(C)CC4=O)CC3)C2=O)cc1 (stereo unspecified)	/	15%[10 µM]	/	?	-1%[9.22 µM]
O=C(Nc1ccc(S(=O)(=O)NCCc2ccccc2)cc1)c1ccco1	?	-4%	-24%	?	4%
O=[N+]([O-])c1cc(/C=N/O)ccc1N1CCCC1	?	-21%	/	11µM*	-3%
Cc1nc(SCC(=O)c2cccs2)c2oc3ccccc3c2n1	?	-22%	13µM*	2%	-2%
Cc1c(C(=S)NC(=O)C2CC2)c(=O)n(-c2ccccc2)n1C	11%[46 µM]	-44%	/	18µM*	-7%
O=C(NCCN1CCc2ccccc2C1)C1CCN(S(=O)(=O)N2CCC3(CC2)OCCO3)CC1	1%	-17%	-9%	?	-21%
CC(C)N(C)C1CCN(S(=O)(=O)c2ccc3[nH]c(=O)ccc3c2)CC1	-15%[46 µM]	/	/	/	/
O=[N+]([O-])c1ccccc1S(=O)(=O)Oc1ccccc1/C=N/n1cnnc1	-7%	29%[10 µM]	18µM*	-1%	-7%
CCC(C)NC(=O)c1cc(-c2ccc(OC)cc2)on1 (stereo unspecified)	1%	-35%	-15%	-11%	-5%

Screening results: PubChem BioAssay, National Center for Advancing Translational Sciences (NCATS)
